The text below walks through data of PubChem BioAssay (NCATS).

Where “and” joins values, the source holds several entries; their conditions need not be identical. Equal entries are not always repeated. Records with an inconclusive call do not appear. A number with no mark means an inactive call. Calls of active or inactive are those of the source. Calls follow the shape of the dose curve; as a rule, active = well fitted activation curve with a large enough effect; inconclusive = small, poorly fitted or top-dose-only effect; inactive = no such curve, though single readings can be large or run the other way.
Potency is read from the fitted curve at half-maximal effect.

Chain of Cellular tumor antigen p53 (Homo sapiens) (P04637 whole entry, looked up): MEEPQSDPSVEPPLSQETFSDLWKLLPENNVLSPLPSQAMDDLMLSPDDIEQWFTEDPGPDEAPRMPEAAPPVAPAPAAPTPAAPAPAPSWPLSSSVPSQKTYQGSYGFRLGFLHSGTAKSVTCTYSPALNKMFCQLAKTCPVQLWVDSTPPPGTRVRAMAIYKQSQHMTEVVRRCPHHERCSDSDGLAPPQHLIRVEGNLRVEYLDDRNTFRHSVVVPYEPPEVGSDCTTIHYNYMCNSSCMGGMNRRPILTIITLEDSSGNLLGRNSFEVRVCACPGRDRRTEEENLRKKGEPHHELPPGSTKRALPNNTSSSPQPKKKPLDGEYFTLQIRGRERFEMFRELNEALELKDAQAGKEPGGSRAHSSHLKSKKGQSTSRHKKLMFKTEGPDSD

The test has as its target Cellular tumor antigen p53 (Homo sapiens) (UniProt P04637). The experiment in a line: Primary qHTS for small molecule compounds that upregulate eGFP-tagged delta133p53alpha (in N-terminal) cells. (AID 2060322). Also: nearly all actives have a fitted effect of over 75% in size.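 As to activation: series mostly up to about 56 µM; 0% = DMSO vehicle and 100% = reference activator.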 The conditions noted are these: NCI-H358 eGFP-delta133p53alpha fluorescence, 24 h; activation: active compounds read high. The method in brief:
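NCI-H358 cells pre-induced 24 h with 10 ng/ml doxycycline to express N-terminal eGFP-delta133p53alpha, then dosed 24 h at 37C without doxycycline; fixed, Hoechst-stained, GFP intensity by laser scanning cytometry, normalized to DMSO (0%) and 57.5 uM 5-azacytidine (100%).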
For orientation: In qHTS, concentration-response curves come from the screen itself.
Regarding `CC(C)(C)[N+]([O-])=Cc1ccc(S(=O)(=O)O)cc1S(=O)(=O)O`, the activation was -9.61%.
For the compound `NC(=O)N1c2ccccc2CC(=O)c2ccccc21`, the activation was 19.2% and 34.6%.
Turning to `CC=CC1=C(C(=O)O)N2C(=O)[C@H](NC(=O)[C@H](N)c3ccc(O)cc3)[C@@H]2SC1`, the activation is 11.1%.
With `COc1ccccc1OC(=O)Oc1ccccc1OC`, the activation is 6.69%.
For the compound `CC(=O)Oc1ccc(C)cc1`, the activation was -17.5%.
Turning to `CC(NC(=O)c1ccccc1N=Cc1c(O)ccc2ccccc12)c1ccccc1` (stereo not given), the Potency was 43.2 µM (active).
Take `COc1ccc2cc(CCC(C)=O)ccc2c1`: the activation is -16.4%.
As to `O=C(CCCCC(=O)Nc1c(I)cc(I)c(C(=O)O)c1I)Nc1c(I)cc(I)c(C(=O)O)c1I`, the activation is 2.82%.
Same read-out and setting: the same measure for `C[C@@H]1CCN(C(=O)CC#N)C[C@H]1N(C)c1ncnc2[nH]ccc12`: -11.8%.
As to `O=c1cc(CO)occ1O`, the activation is -9.6%.
Still for that read-out and setting: the same measure for `C[C@H]1O[C@@H](n2cc(F)c(=O)[nH]c2=O)[C@H](O)[C@H]1O`: 0.294%.
In the case of `CC(=O)N1CCN(c2ccc(OCc3nn(C)c(C)c3-c3cccc4c(CCCOc5cccc6ccccc56)c(C(=O)O)n(Cc5cccnc5)c34)cc2)CC1`, the activation is 22.3%.
Turning to `O=C(CCl)Nc1ccc(S(=O)(=O)c2ccc(NC(=O)CCl)cc2)cc1`, the activation was 4.47%.
Still for that read-out and setting: the result for `Oc1c(Cl)cc(Cl)c(Cl)c1Cc1c(O)c(Cl)cc(Cl)c1Cl` reads 19.8%.
Still for that read-out and setting: the result for `CC(C)C[C@@H]1[C@H](c2ccccc2)OC(=O)N1CCCN1CCCCCC1` reads 1.67%.
